In the supplement of paper PMC11383364:
“And” between values parts separate entries of the source, which are not always exact repeats. Equal entries are not always repeated. ± gives the standard deviation of the averaged measurements.

Tested on: SUM149
Experiment: percent difference in area under dose-response curve of relative cell number, RPMI vs HPLM; higher = drug relatively more effective in HPLM than RPMI (negative = less effective in HPLM)
Details: treatment time: 72 h; dose range: 10-point, 1 nM to 20 µM; media compared: RPMI vs HPLM

Row | SMILES | percent difference in area under dose-response curve
1 | O=C(Nc1cccc(Cl)c1)Nc1ncc(CCNc2ncnc3ccsc23)s1 [SNS314_Mesylate] | -24.4%
2 | Cc1cc(=O)oc2c(C=O)c(O)ccc12 | 5.18%
3 | Cc1cnc(Nc2ccc(OCCN3CCCC3)cc2)nc1Nc1cccc(S(=O)(=O)NC(C)(C)C)c1 | -10.7%
4 | COc1cc(OC2CCN(C)CC2)ccc1Nc1ncc2c(n1)n(C1CCCC1)c(=O)n2C | -4.5%
5 | CCC[C@H](NC(=O)/C(C#N)=C/c1cccc(Br)n1)c1ccccc1 | 5.71%
6 | C=C1/C(=C\C=C2/CCC[C@]3(C)[C@@H]([C@H](C)/C=C/[C@H](C)C(C)C)CC[C@@H]23)C[C@@H](O)C[C@@H]1O [Doxercalciferol] | -7.1%
7 | CC(=O)OC[C@H]1O[C@@H]([S-])[C@H](OC(C)=O)[C@@H](OC(C)=O)[C@@H]1OC(C)=O.CCP(CC)CC.[Au+] [Auranofin] | -10.3%
8 | CC(C)n1nc(-c2ccc3oc(N)nc3c2)c2c(N)ncnc21 | 0.531%
9 | Cc1[nH]c(/C=C2\C(=O)Nc3ccc(S(=O)(=O)Cc4c(Cl)cccc4Cl)cc32)c(C)c1C(=O)N1CCC[C@@H]1CN1CCCC1 | -10.1%
10 | C[C@]1(O)C[C@@H](c2nc(-c3ccc4ccc(-c5ccccc5)nc4c3)c3c(N)nccn32)C1 [Linsitinib] | 1.93%
11 | CN(Cc1cnc2nc(N)nc(N)c2n1)c1ccc(C(=O)N[C@@H](CCC(=O)O)C(=O)O)cc1 [Methotrexate] | -7.17%
12 | Cc1cnc(NC(=O)Nc2cc(Br)c(C)cc2OC[C@@H]2CNCCO2)cn1 | 1.27%
13 | C=CS(=O)(=O)NC1CCN(C(=O)CNc2cc(I)c(Cl)cc2OC)CC1 [KRas_G12C_inhibitor_9] | -1.74%
14 | Cc1cc(NC(=O)c2cccc(NC(=O)/C=C/CN(C)C)c2)ccc1Nc1nccc(-c2cccnc2)n1 | 7.32%
15 | FC(F)c1nc2ccccc2n1-c1nc(N2CCOCC2)nc(N2CCOCC2)n1 | 1.79%
16 | C=CC(=O)Nc1cccc(Nc2nc(Nc3ccc(NC4CN(CCF)C4)cc3OC)ncc2C(F)(F)F)c1 | 10.4%
17 | CCN(CC)C(=S)SSC(=S)N(CC)CC [Disulfiram] | -27.1 ± 6.8%

Row | SMILES | percent difference in area under dose-response curve
18 | CC(=O)N1CCN(c2ccc(OCC3COC(Cn4ccnc4)(c4ccc(Cl)cc4Cl)O3)cc2)CC1 (centres undefined) [Ketoconazole] | -8.22%
19 | CN(C)CC[C@H](CSc1ccccc1)Nc1ccc(S(=O)(=O)NC(=O)c2ccc(N3CCN(Cc4ccccc4-c4ccc(Cl)cc4)CC3)cc2)cc1[N+](=O)[O-] | -4.67% and 1.88%
20 | Nc1ccccc1NC(=O)c1ccc(CNc2nccc(-c3cccnc3)n2)cc1 [Mocetinostat] | 0.546%
21 | Cn1cncc1[C@@](N)(c1ccc(Cl)cc1)c1ccc2c(c1)c(-c1cccc(Cl)c1)cc(=O)n2C [Tipifarnib] | -21.7%
22 | Oc1nc(-c2ccc(C(F)(F)F)cc2)nc2c1CSCC2 | -0.882%
23 | C=CCc1cccc(/C=N/NC(=O)CN2CCN(Cc3ccccc3)CC2)c1O | -12.9%
24 | CCN(CC)CCNC(=O)c1c(C)[nH]c(/C=C2\C(=O)Nc3ccc(F)cc32)c1C [Sunitinib_Malate] | 3.02%
25 | CN(C)CCCn1cc(C2=C(c3c[nH]c4ccccc34)C(=O)NC2=O)c2ccccc21 | 0.14%
26 | CC(=O)[C@]1(O)Cc2c(O)c3c(c(O)c2[C@@H](O[C@H]2C[C@H](N)[C@H](O)[C@H](C)O2)C1)C(=O)c1ccccc1C3=O [Idarubicin_HCl] | -49.3%
27 | O=C1c2c(O)ccc(O)c2C(=O)c2c(NCCNCCO)ccc(NCCNCCO)c21 [Mitoxantrone_HCl] | -32.7%
28 | CCn1c(-c2nonc2N)nc2c(C#CC(C)(C)O)ncc(OC[C@H]3CCCNC3)c21 | 4.22%
29 | N[C@H](C(=O)O)[C@@H]1CC(Cl)=NO1 [Acivicin] | 9.22%
30 | CC(C)C[C@@H](C(=O)N[C@H](C(=O)OC1CCCC1)c1ccccc1)[C@H](O)C(=O)NO | -3.27%
31 | Cc1cccc(-c2[nH]c(C(C)(C)C)nc2-c2ccc3nccnc3c2)n1 | -7.49%
32 | Cc1cc2c(C(=O)NC[C@H](C)c3ccccc3)c(O)c(O)cc2c(O)c1-c1c(C)cc2c(C(=O)NC[C@H](C)c3ccccc3)c(O)c(O)cc2c1O [Sabutoclax] | -9.94%
33 | Cc1ccc(C(=O)Nc2ccc(CN3CCN(C)CC3)c(C(F)(F)F)c2)cc1C#Cc1cnc2cccnn12 [Ponatinib] | 16.9%
34 | O=C1c2c(O)ccc(O)c2C(=O)c2c(NCCNCCO)ccc(NCCNCCO)c21 [Mitoxantrone] | -23.7%
